# Measured values as given in the supplement of paper PMC8728848.
# The entries come from a sample that favours the strongest signals as a whole.
# Assays:
# Experiment in all cases: glycan array binding signal (z-score within array); higher = stronger binding
# Conditions in all cases: glycan notation: IUPAC condensed, linker removed
# [1] = target: Fuc(a1-2)Gal(b1-3)GlcNAc(b1-3)[Neu5Ac(a2-6)Gal(b1-4)GlcNAc(b1-6)]Gal(b1-4)Glc
# Summary of the method: (§1)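 Columns mapping to the same glycan were averaged after glycan names were converted to IUPAC-condensed notation. The data come from 3228 arrays in the Consortium for Functional Glycomics database, limited to those with an available protein sequence. Binding is reported as a within-array Z-score averaged across arrays of one protein sequence and across linkers.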
# [2] = target: Fuc(a1-2)Gal(b1-3)[Fuc(a1-4)]GlcNAc(b1-2)Man(a1-3)[Fuc(a1-2)Gal(b1-3)[Fuc(a1-4)]GlcNAc(b1-2)Man(a1-6)]Man(b1-4)GlcNAc(b1-4)GlcNAc
# Summary of the method: as §1
# [3] = target: Fuc(a1-2)Gal(b1-4)[Fuc(a1-3)]GlcNAc(b1-2)[Fuc(a1-2)Gal(b1-4)[Fuc(a1-3)]GlcNAc(b1-4)]Man(a1-3)[Fuc(a1-2)Gal(b1-4)[Fuc(a1-3)]GlcNAc(b1-2)Man(a1-6)]Man(b1-4)GlcNAc(b1-4)GlcNAc
# Summary of the method: as §1
# [4] = target: Fuc(a1-2)Gal(b1-4)[Fuc(a1-3)]GlcNAc(b1-3)GalNAc
# Summary of the method: as §1
# [5] = target: Fuc(a1-2)[Gal(a1-3)]Gal(b1-3)GlcNAc(b1-2)Man(a1-3)[Fuc(a1-2)[Gal(a1-3)]Gal(b1-3)GlcNAc(b1-2)Man(a1-6)]Man(b1-4)GlcNAc(b1-4)GlcNAc
# Summary of the method: as §1
# [6] = target: Fuc(a1-2)[Gal(a1-3)]Gal(b1-4)GlcNAc(b1-3)GalNAc
# Summary of the method: as §1
# [7] = target: Fuc(a1-2)[Gal(a1-3)]Gal(b1-4)[Fuc(a1-3)]GlcNAc(b1-3)GalNAc
# Summary of the method: as §1
# [8] = target: Fuc(a1-2)[GalNAc(a1-3)]Gal(b1-4)GlcNAc(b1-3)GalNAc
# Summary of the method: as §1
# [9] = target: Fuc(a1-2)[GalNAc(a1-3)]Gal(b1-4)[Fuc(a1-3)]GlcNAc(b1-3)GalNAc
# Summary of the method: as §1
# [10] = target: Fuc(a1-3)[Gal(b1-4)]GlcNAc(b1-3)GalNAc
# Summary of the method: as §1
# [11] = target: Fuc(a1-3)[Gal(b1-4)]GlcNAc(b1-4)Gal(b1-4)[Fuc(a1-3)]GlcNAc
# Summary of the method: as §1
# Gal(a1-2)Gal = target: Gal(a1-2)Gal
# Summary of the method: as §1
# Gal(a1-6)Glc = target: Gal(a1-6)Glc
# Summary of the method: as §1
# [12] = target: Gal(b1-3)GlcNAc(a1-6)Gal(b1-4)GlcNAc
# Summary of the method: as §1
# [13] = target: Gal(b1-3)GlcNAc(b1-2)Man(a1-3)[Gal(b1-3)GlcNAc(b1-2)Man(a1-6)]Man(b1-4)GlcNAc(b1-4)GlcNAc
# Summary of the method: as §1
# [14] = target: Gal(b1-3)GlcNAc(b1-3)Gal(b1-4)Glc
# Summary of the method: as §1
# [15] = target: Gal(b1-3)GlcNAc(b1-3)Gal(b1-4)GlcNAc(b1-2)Man(a1-3)[Gal(b1-3)GlcNAc(b1-3)Gal(b1-4)GlcNAc(b1-2)Man(a1-6)]Man(b1-4)GlcNAc(b1-4)GlcNAc
# Summary of the method: as §1
# [16] = target: Gal(b1-3)GlcNAc(b1-6)GalNAc
# Summary of the method: as §1
# [17] = target: Gal(b1-4)GlcNAc(b1-2)[Gal(b1-4)GlcNAc(b1-6)]Man(a1-6)[Gal(b1-4)GlcNAc(b1-2)Man(a1-3)]Man(b1-4)GlcNAc(b1-4)[Fuc(a1-6)]GlcNAc
# Summary of the method: as §1
# [18] = target: Gal(b1-4)GlcNAc(b1-3)Gal(b1-4)GlcNAc(b1-3)Gal(b1-4)GlcNAc
# Summary of the method: as §1
# [19] = target: Gal(b1-4)GlcNAc(b1-3)Gal(b1-4)GlcNAc(b1-3)Gal(b1-4)GlcNAc(b1-2)[Gal(b1-4)GlcNAc(b1-3)Gal(b1-4)GlcNAc(b1-3)Gal(b1-4)GlcNAc(b1-6)]Man(a1-6)[Gal(b1-4)GlcNAc(b1-3)Gal(b1-4)GlcNAc(b1-3)Gal(b1-4)GlcNAc(b1-2)Man(a1-3)]Man(b1-4)GlcNAc(b1-4)[Fuc(a1-6)]GlcNAc
# Summary of the method: as §1
# [20] = target: Gal(b1-4)GlcNAc(b1-3)Gal(b1-4)GlcNAc(b1-3)Gal(b1-4)GlcNAc(b1-3)Gal(b1-4)GlcNAc(b1-2)Man(a1-3)[Gal(b1-4)GlcNAc(b1-3)Gal(b1-4)GlcNAc(b1-3)Gal(b1-4)GlcNAc(b1-3)Gal(b1-4)GlcNAc(b1-2)Man(a1-6)]Man(b1-4)GlcNAc(b1-4)GlcNAc
# Summary of the method: as §1
# [21] = target: Gal(b1-4)GlcNAc(b1-3)Gal(b1-4)GlcNAc(b1-3)[Gal(b1-4)GlcNAc(b1-3)Gal(b1-4)GlcNAc(b1-6)]GalNAc
# Summary of the method: as §1
# [22] = target: Gal(b1-4)GlcNAc(b1-3)[Gal(b1-4)GlcNAc(b1-6)]Gal(b1-4)GlcNAc
# Summary of the method: as §1
# [23] = target: Gal(b1-4)GlcNAc(b1-6)GalNAc
# Summary of the method: as §1
# [24] = target: Gal(b1-4)GlcNAc(b1-6)[Gal(b1-4)GlcNAc(b1-3)]GalNAc
# Summary of the method: as §1
# Gal(b1-4)GlcNAc6P = target: Gal(b1-4)GlcNAc6P
# Summary of the method: as §1
# Gal3S(b1-4)Glc = target: Gal3S(b1-4)Glc
# Summary of the method: as §1
# [25] = target: Gal3S(b1-4)[Fuc(a1-3)]Glc6S
# Summary of the method: as §1
# [26] = target: Gal3S(b1-4)[Fuc(a1-3)]GlcNAc
# Summary of the method: as §1
# Gal3S4S(b1-4)GlcNAc = target: Gal3S4S(b1-4)GlcNAc
# Summary of the method: as §1
# GalNAc4S6S(b1-4)GlcNAc = target: GalNAc4S6S(b1-4)GlcNAc
# Summary of the method: as §1
# [27] = target: GlcNAc(b1-2)Man(a1-3)[GlcNAc(b1-4)][GlcNAc(b1-2)Man(a1-6)]Man(b1-4)GlcNAc(b1-4)GlcNAc
# Summary of the method: as §1
# [28] = target: GlcNAc(b1-2)[GlcNAc(b1-6)]Man(a1-6)[GlcNAc(b1-2)Man(a1-3)][GlcNAc(b1-4)]Man(b1-4)GlcNAc(b1-4)GlcNAc
# Summary of the method: as §1
# [29] = target: GlcNAc(b1-3)Gal(b1-4)GlcNAc
# Summary of the method: as §1
# [30] = target: GlcNAc(b1-3)Gal(b1-4)GlcNAc(b1-3)Gal(b1-4)GlcNAc(b1-2)[GlcNAc(b1-3)Gal(b1-4)GlcNAc(b1-3)Gal(b1-4)GlcNAc(b1-6)]Man(a1-6)[GlcNAc(b1-3)Gal(b1-4)GlcNAc(b1-3)Gal(b1-4)GlcNAc(b1-2)Man(a1-3)]Man(b1-4)GlcNAc(b1-4)[Fuc(a1-6)]GlcNAc
# Summary of the method: as §1
# [31] = target: GlcNAc(b1-3)[GlcNAc(b1-6)]Gal(b1-4)GlcNAc
# Summary of the method: as §1
# [32] = target: GlcNAc(b1-4)GlcNAc(b1-4)GlcNAc(b1-4)GlcNAc(b1-4)GlcNAc
# Summary of the method: as §1
# Kdn(a2-3)Gal(b1-3)GalNAc = target: Kdn(a2-3)Gal(b1-3)GalNAc
# Summary of the method: as §1
# [33] = target: Man(a1-3)[Man(a1-6)]Man(b1-4)GlcNAc(b1-4)GlcNAc
# Summary of the method: as §1
# Man(a1-6)Man = target: Man(a1-6)Man
# Summary of the method: as §1
# [34] = target: Neu5Ac(a2-3)Gal(b1-3)GalNAc(b1-4)[Neu5Ac(a2-3)]Gal(b1-4)Glc
# Summary of the method: as §1
# [35] = target: Neu5Ac(a2-3)Gal(b1-3)[Fuc(a1-4)]GlcNAc(b1-3)Gal(b1-3)[Fuc(a1-4)]GlcNAc
# Summary of the method: as §1
# [36] = target: Neu5Ac(a2-3)Gal(b1-4)GlcNAc(b1-3)Gal
# Summary of the method: as §1
# [37] = target: Neu5Ac(a2-3)Gal(b1-4)GlcNAc(b1-3)Gal(b1-4)GlcNAc(b1-6)[Gal(b1-3)]GalNAc
# Summary of the method: as §1
# [38] = target: Neu5Ac(a2-3)Gal(b1-4)[Fuc(a1-3)]GlcNAc(b1-3)GalNAc
# Summary of the method: as §1
# [39] = target: Neu5Ac(a2-3)[GalNAc(b1-4)]Gal(b1-4)GlcNAc(b1-3)GalNAc
# Summary of the method: as §1
# [40] = target: Neu5Ac(a2-6)Gal(b1-4)GlcNAc(b1-2)[Neu5Ac(a2-6)Gal(b1-4)GlcNAc(b1-4)]Man(a1-3)[GlcNAc(b1-4)][Neu5Ac(a2-6)Gal(b1-4)GlcNAc(b1-4)Man(a1-6)]Man(b1-4)GlcNAc(b1-4)GlcNAc
# Summary of the method: as §1
# [41] = target: Neu5Ac(a2-8)Neu5Ac(a2-3)Gal(b1-3)GalNAc(b1-4)[Neu5Ac(a2-3)]Gal(b1-4)Glc
# Summary of the method: as §1
binder,measurement,setting,value
"Gal 12 (Homo sapiens), Q96DT0 (protein) MSQPSGGRAPGTRIYSWSCPTVMSPGEKLDPIPDSFILQPPVFHPVVPYVTTIFGGLHAGKMVMLQGVVPLDAHRFQVDFQCGCSLCPRPDIAFHFNPRFHTTKPHVICNTLHGGRWQREARWPHLALRRGSSFLILFLFGNEEVKVSVNGQHFLHFRYRLPLSHVDTLGIFGDILVEAVGFLNINPFVEGSREYPAGHPFLLMSPRLEVPCSHALPQGLSPGQVIIVRGLVLQEPKHFTVSLRDQAAHAPVTLRASFADRTLAWISRWGQKKLISAPFLFYPQRFFEVLLLFQEGGLKLALNGQGLGATSMNQQALEQLRELRISGSVQLYCVHS",glycan array binding signal (z-score),[1],-0.876
same,glycan array binding signal (z-score),[2],6.26
same,glycan array binding signal (z-score),[3],3.71
same,glycan array binding signal (z-score),[4],5.15
same,glycan array binding signal (z-score),[5],-0.674
same,glycan array binding signal (z-score),[6],-0.63
same,glycan array binding signal (z-score),[7],4.56
same,glycan array binding signal (z-score),[8],0.193
same,glycan array binding signal (z-score),[9],2.65
same,glycan array binding signal (z-score),[10],2.44
same,glycan array binding signal (z-score),[11],-0.147
same,glycan array binding signal (z-score),Gal(a1-2)Gal,-0.863
same,glycan array binding signal (z-score),Gal(a1-6)Glc,-0.527
same,glycan array binding signal (z-score),[12],-0.349
same,glycan array binding signal (z-score),[13],0.94
same,glycan array binding signal (z-score),[14],-0.471
same,glycan array binding signal (z-score),[15],-0.574
same,glycan array binding signal (z-score),[16],-0.771
same,glycan array binding signal (z-score),[17],1.75
same,glycan array binding signal (z-score),[18],-0.453
same,glycan array binding signal (z-score),[19],3.44
same,glycan array binding signal (z-score),[20],2.32
same,glycan array binding signal (z-score),[21],-0.119
same,glycan array binding signal (z-score),[22],0.824
same,glycan array binding signal (z-score),[23],0.417
same,glycan array binding signal (z-score),[24],0.954
same,glycan array binding signal (z-score),Gal(b1-4)GlcNAc6P,0.272
same,glycan array binding signal (z-score),Gal3S(b1-4)Glc,0.451
same,glycan array binding signal (z-score),[25],3.19
same,glycan array binding signal (z-score),[26],2.76
same,glycan array binding signal (z-score),Gal3S4S(b1-4)GlcNAc,0.103
same,glycan array binding signal (z-score),GalNAc4S6S(b1-4)GlcNAc,-0.099
same,glycan array binding signal (z-score),[27],0.085
same,glycan array binding signal (z-score),[28],-0.54
same,glycan array binding signal (z-score),[29],-0.475
same,glycan array binding signal (z-score),[30],0.115
same,glycan array binding signal (z-score),[31],-0.57
same,glycan array binding signal (z-score),[32],-0.139
same,glycan array binding signal (z-score),Kdn(a2-3)Gal(b1-3)GalNAc,0.39
same,glycan array binding signal (z-score),[33],-0.172
same,glycan array binding signal (z-score),Man(a1-6)Man,-0.442
same,glycan array binding signal (z-score),[34],0.416
same,glycan array binding signal (z-score),[35],-0.082
same,glycan array binding signal (z-score),[36],-0.004
same,glycan array binding signal (z-score),[37],-0.81
same,glycan array binding signal (z-score),[38],2.37
same,glycan array binding signal (z-score),[39],-0.063
same,glycan array binding signal (z-score),[40],0.922
same,glycan array binding signal (z-score),[41],-0.299
